Bioassay records deposited in PubChem by The Scripps Research Institute Molecular Screening Center.
In the library only some 1.1% were active in any assay of this set; here they are far more common.
S1P2 blocker: human S1P2 receptor antagonists, primary screen, cell-based. Sphingosine 1-phosphate receptor 2 (Homo sapiens), O95136. actives 0.21% (n = 97,000). cell-based S1P2 antagonist assay, inhibition at 5 uM. inhibition, % at 5 µM; in the data active = inhibition above about 45%;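 note: CRE beta-lactamase reporter cells expressing human S1P2 stimulated with S1P; 0% = agonist at EC80 alone and 100% = agonist plus reference antagonist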
Target sequence (O95136 whole entry, looked up): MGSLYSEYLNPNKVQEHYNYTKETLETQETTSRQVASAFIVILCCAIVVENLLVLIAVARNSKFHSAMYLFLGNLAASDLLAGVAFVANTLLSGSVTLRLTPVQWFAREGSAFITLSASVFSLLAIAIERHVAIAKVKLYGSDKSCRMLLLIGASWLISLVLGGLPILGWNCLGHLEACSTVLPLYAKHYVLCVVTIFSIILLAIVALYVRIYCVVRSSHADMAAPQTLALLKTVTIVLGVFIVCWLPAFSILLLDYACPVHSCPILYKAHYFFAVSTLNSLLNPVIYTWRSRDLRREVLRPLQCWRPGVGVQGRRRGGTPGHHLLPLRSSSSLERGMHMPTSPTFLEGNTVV
GALR2 agonist: GALR2 receptor agonists, primary screen, cell-based | Galanin receptor type 2 (Homo sapiens), O43603 | GALR2-expressing cells, agonist activation read-out | activation, % (no concentration beside the values) | actives 0.48% (n = 140,000); in the data active = activation above about 5%, passing the limit was not always enough;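 note: 0% = vehicle buffer wells and 100% = reference agonist at full effect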
S1P2 agonist: S1P2 receptor agonists, primary screen, cell-based. actives 0.46% (n = 97,000). Sphingosine 1-phosphate receptor 2 (Homo sapiens), O95136. S1P2-expressing cell line, agonist reporter read-out. AID 729, 2007. activation, % at 4.5 µM; in the data active = activation above about 16%;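 note: 0% = vehicle low control and 100% = maximal reference agonist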
GALR2 antag: GALR2 antagonists in receptor-expressing cells, primary screen; Galanin receptor type 2 (Homo sapiens), O43603; antagonist mode; inhibition, % at 4 µM; actives 0.39% (n = 140,000);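 note: cells stimulated with galanin 1-16 at roughly its EC80; 0% = agonist challenge control and 100% = basal control without agonist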
GALR2 ant conf: GALR2 antagonists, retest of hits, confirmation, cell-based. inhibition, % at 4 µM. AID 866, 2007. actives 60% (n = 480). GALR2-expressing cells, antagonist mode, inhibition. shares compounds with GALR2 antag;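 note: cells stimulated with galanin at about its EC80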
BLA inh counter: inhibitors of NFAT-driven beta-lactamase reporter, confirmation, counter-screen for GALR2 antagonist project, CHO NFAT-bla cells, FRET readout; actives 36% (n = 480); thapsigargin-stimulated; shares compounds with GALR2 antag; inhibition, % at 4.2 µM; AID 867, 2007;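 active = inhibition above the mean inhibition across tested compounds plus 3 SD, cut at about 27% in these data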;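 note: 0% = 500 nM thapsigargin stimulated wells and 100% = unstimulated BSA only wells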
Numbers without * were called inactive; nt = no result given. Cut-off read from the data, not from the text of the source, unless noted: active = inhibition above about 27%; inactive = the rest.

SMILES	S1P2 blocker	GALR2 agonist	S1P2 agonist	GALR2 antag	GALR2 ant conf	BLA inh counter
COc1ccccc1-c1cc(C(F)(F)F)nc(S(=O)(=O)CCCC(=O)O)n1	-9.1	-2.5	-7.2	-8.7	nt	nt
COc1ccc(CCN2C(=O)C3C4CC(C5C(C(=O)N/N=C\c6ccc(Cl)cc6)=NOC45)C3C2=O)cc1OC (stereo unspecified)	0.8	-2.3	-5.3	3.3	nt	nt
Cc1cc(N/N=C/c2ccc(O)c(C)c2O)nc(-c2ccccc2O)n1	nt	-1.8	nt	31.3*	33.3*	12.3
Cc1cc(C(F)(F)F)nn1Cc1n[nH]c(=S)n1-c1ccc(F)cc1	nt	-1.2	nt	62.8*	4.5	5.0
CCOC(=O)c1ccc2[nH]c(C)c(CCC(C)=O)c(=O)c2c1	13.1	-1.6	0.4	-9.4	nt	nt
CCCSc1nnc(NC(=O)c2sc3nc(-c4cccs4)ccc3c2N)s1	55.2*	-3.7	-12.1	37.6*	21.0	33.9*
COC(=O)C1=CN(CCCN2CCCC2=O)C=C(C(=O)OC)C1c1cccs1	8.3	4.0	-0.8	2.2	nt	nt
Cc1ccn2c(Nc3ccc4c(c3)OCO4)c(-c3ccccn3)nc2c1	nt	-2.0	nt	30.1*	20.5	25.9
c1ccc2c(c1)OCC(CNc1ncnc3sccc13)O2 (stereo unspecified)	nt	0.0	nt	42.3*	54.2*	11.3
CCOc1ccc(C(=O)C(CCC(CN(C)C)C(=O)c2ccc(OCC)cc2)CN(C)C)cc1 (stereo unspecified)	nt	3.0	nt	39.3*	28.1*	30.4*
CCNC(=O)NC(=O)C(C)OC(=O)C1CCN(S(=O)(=O)c2ccc(C)c(C)c2)CC1 (stereo unspecified)	nt	-1.4	nt	15.0	nt	nt
C/C(=N\OCC(=O)NC12CC3CC(CC(C3)C1)C2)c1cc2ccccc2o1	nt	-0.5	nt	-8.3	nt	nt
